# High-throughput results (PubChem)
# Compounds with a hit are over-represented: about 8.5% of the library has one in this group of screens.
# FBPA coupling cs – counter-screen for Giardia aldolase inhibitors: coupling enzyme system. hit rate 0.67% among 290,000. activity change, negative = inhibition, % at 58.2 µM, hits read low. coupling enzyme system counterscreen, AmpLite Red fluorescence; in the data active = activity change below about -30%
#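 Fluorescence at 525 nm excitation and 598 nm emission measured inhibition of the coupled detection system without aldolase. Compounds (at 57.5 uM final) were preincubated 10 min at room temperature with coupling enzyme reagent before a 20 min substrate/AmpLite Red step.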
# ALDH1A1 block – blocks purified human ALDH1A1 activity; hit rate 7.3% among 220,000; P00352; Purified ALDH1A1, NADH fluorescence, propionaldehyde substrate; Potency, µM (titrated, usually from 75.3 µM), actives largely listed as inhibitors; AID 1030; active = well fitted inhibition curve with a large enough effect, not every such curve was filed as active; inconclusive = small, poorly fitted or top-dose-only effect, or another doubt; inactive = no such curve, though single readings can be large or run the other way
# Target sequence (P00352 whole entry, looked up): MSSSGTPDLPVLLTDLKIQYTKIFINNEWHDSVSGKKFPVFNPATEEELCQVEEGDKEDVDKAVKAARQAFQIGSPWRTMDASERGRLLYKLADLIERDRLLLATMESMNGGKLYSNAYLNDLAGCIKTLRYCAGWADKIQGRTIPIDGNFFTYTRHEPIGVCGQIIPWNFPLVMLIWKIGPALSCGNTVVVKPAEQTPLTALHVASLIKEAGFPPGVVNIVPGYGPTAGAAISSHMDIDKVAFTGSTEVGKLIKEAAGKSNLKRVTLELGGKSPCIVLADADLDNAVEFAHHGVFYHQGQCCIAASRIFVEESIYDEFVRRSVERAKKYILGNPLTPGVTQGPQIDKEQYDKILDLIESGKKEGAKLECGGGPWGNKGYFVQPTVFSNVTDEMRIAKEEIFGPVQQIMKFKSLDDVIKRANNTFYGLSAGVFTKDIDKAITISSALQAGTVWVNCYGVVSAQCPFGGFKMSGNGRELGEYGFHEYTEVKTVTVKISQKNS
# GoLoco inh red – inhibitors of human Gai1-RGS12 GoLoco interaction (red fluorophore); P63096; Gai1:RGS12 GoLoco peptide FP, rhodamine, 10 min; Potency, µM (top dose mostly 61.6 µM), actives largely listed as inhibitors; hit rate 0.44% among 230,000; active = well fitted inhibition curve with a large enough effect, not every such curve was filed as active; inactive = no such curve, though single readings can be large or run the other way; also: nearly all actives have a fitted effect of over 30% in size
# KDM4E inh – inhibitors of human JMJD2E histone demethylase; JMJD2E catalytic domain, FDH-coupled NADH fluorescence (FDH is formaldehyde dehydrogenase); Potency, µM (top dose mostly 57.1 µM), hits mostly inhibitors; AID 2147; hit rate 1.6% among 230,000; B2RXH2; active = well fitted inhibition curve with a large enough effect, not every such curve was filed as active; inconclusive = small, poorly fitted or top-dose-only effect, or another doubt; inactive = no such curve, though single readings can be large or run the other way; also: nearly all actives have a fitted effect of over 50% in size
# Sfp PPTase inh – inhibitors of Bacillus subtilis Sfp phosphopantetheinyl transferase. Biochemical Sfp PPTase activity, qHTS. Potency, µM, actives largely listed as inhibitors. hit rate 3.5% among 310,000. AID 1490;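 also: the enzyme is Sfp with the accession as filed and its product quenches rhodamine fluorescence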
#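 Fluorescence-quenching assay with 15 nM Sfp, 5 uM rhodamine-CoA and 12.5 uM BHQ-2-labelled ybbR peptide in pH 7.6 Hepes/MgCl2 buffer. Enzyme was pre-incubated with compound for 15 min at room temperature. Rate was taken from the 30-min fluorescence change (525/598 nm).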
# NPSR antagonist – blocks cAMP signaling of the human neuropeptide S receptor. CHO-NPSR cells, cAMP TR-FRET, antagonist mode. Potency, µM (doses to about 38.3 µM), most hits filed as inhibitors. hit rate 1% among 220,000; also: nearly all actives have a fitted effect of over 50% in size
# Hits are given with their value; - = inactive; ? = inconclusive; . = no result shown; ! = not active in a repeat; [ ] = another dose, or the depositor's remark. Unless noted, calls follow the shape of the dose curve; as a rule, active = well fitted curve in the direction sought with a large enough effect; inconclusive = small, poorly fitted or top-dose-only effect, or another doubt; inactive = no such curve, though single readings can be large; an effect the other way counts as inactive or inconclusive.
SMILES,FBPA coupling cs,ALDH1A1 block,GoLoco inh red,KDM4E inh,Sfp PPTase inh,NPSR antagonist
Cc1cccc(CC2CC(=O)N(c3ccc([N+](=O)[O-])cc3)C2=O)c1 (configuration not stated),-,.,.,.,-,.
Cc1cc(C)c(C)c(S(=O)(=O)N2CCN(C(=O)c3cc(=O)[nH]c4ccccc34)CC2)c1C,-,14.1µM,-,?,-,-
O=C(CSc1nncn1-c1ccccc1)Nc1ccc(F)cc1F,-,.,.,.,-,.
COc1ccc(Br)cc1CN(C)CC(=O)NCc1ccc(F)cc1,-,.,.,.,79.4µM,.
O=c1[nH]c(-c2ccco2)nc2sc3c(c12)CCCC3,-,?,-,?,-,-
O=c1c2cc(N3CCOCC3)ccc2[nH]c(=S)n1CCc1ccccc1,-,?,-,?,-,-
COc1ccc(N2C(=O)CC(n3cnc4ccccc43)C2=O)cc1 (configuration not stated),-,-,-,-,-,-
O=C(Nc1nnc(-c2ccc(Cl)cc2)o1)c1ccc(N2C(=O)CCC2=O)cc1,-,-,-,-,-,-
CC(=O)CSc1nc2cc3c(cc2cc1C#N)OCCO3,-43,?,-,?,-,-
O=C(CCc1ccccc1)Nc1nccs1,-,.,.,.,-,.
O=C(CSc1ncnc2nc[nH]c12)c1ccccc1,-,28µM!,-[14.2 µM],-,16µM,-
COc1ccccc1NC1SC(=O)N(c2ccccc2)C1=O (configuration not stated),-,5µM,-,-,-,-
Cc1ccc(C)c(Cn2nc(-c3cc(C)ccc3C)ccc2=O)c1,-,.,.,.,-,.
Cc1cccc(NC(=O)C2C3C=CC(C4CC34)C2C(=O)O)c1 (configuration not stated),-,-,-,-,50µM,?
CCC1CC=CC2C1C(=O)N(Cc1ccccc1)C2c1ccc2ccccc2c1 (configuration not stated),-,.,.,.,-,.
NNC(=O)CSc1c(-c2ccccc2)c2cc(Cl)ccc2[nH]c1=O,-,.,.,.,-,.
CCCN1C(=O)CC(c2ccco2)Sc2ccccc21 (configuration not stated),-,?,-,-,35µM,-
CC[C@@H]1Cn2c(c3nc(-c4cc(Cl)cc(Cl)c4Cl)nc-3n(C)c2=O)N1,-,?,-,.,-,.
O=C(Nc1ccccc1C(=O)O)/C(=C/c1ccc([N+](=O)[O-])cc1)NC(=O)c1ccc(Br)o1,-,10µM,-,-,7.94µM,-
CC1Cc2ccccc2N1CC(=O)Nc1ccc(S(=O)(=O)N(C)C)cc1 (configuration not stated),-,.,-,-,-,-
Cc1ccc(C)c2[nH]c(=O)c(CN(Cc3ccc4c(c3)OCO4)Cc3nnnn3Cc3ccco3)cc12,-,?,-,?,50.1µM,?
COc1ccc(NC(C)=[N+](C)CCNS(=O)(=O)c2ccc(Cl)cc2)cc1,.,.,.,.,71µM,.
COc1ccc(NC(=O)CSc2nnnn2Cc2ccccc2)cc1,-,?,-,-,-,-
Nc1ccc(N2CCCCC2)c2nonc12,-53,7.9µM,-,-,?,-
Nc1cc2nsnc2cc1Br,-32,7.9µM,-,-,40µM,2.5µM
SMILES,FBPA coupling cs,ALDH1A1 block,GoLoco inh red,KDM4E inh,Sfp PPTase inh,NPSR antagonist
CN1C(=O)SC(Nc2ccccc2C(=O)O)C1=O (configuration not stated),-,?,-,?,-,-
CCOC(=O)CCc1c(C)c2ccc(O)cc2oc1=O,-39,?,-,?,-,-
CCOC(=O)/C=C/C(=O)Nc1cccc([N+](=O)[O-])c1,-,-,-,-,2.8µM,?
O=C(Nc1ccc2c(c1)OCO2)c1ccccc1SCC(=O)N1CCCC1,-,1.26µM,-,-,-,-
Cc1cc(/C=N/NC(N)=S)c(C)n1-c1cccc(Cl)c1,-,25µM,-,-,-,-
O=C(Nc1ccc(F)cc1)C(=O)C1C(=O)Nc2ccccc21 (configuration not stated),-,-,-,-,-,-
COc1ccc(CCN(C)C2CCCN(C(=O)CCC(F)(F)F)C2)cc1OC (configuration not stated),-,.,.,.,-,.
CCCn1nc(NC(=O)c2cccs2)c2cc3cc(C)ccc3nc21,-,.,-,?,-,-
CC(=O)N1CC=CC1(CC(C)C)C(=O)NCc1ccc(C)o1 (configuration not stated),-,-,-,-,45µM,.
O=C(CCCOc1ccc(Cl)cc1Cl)Nc1ccccc1C(=O)O,-,.,-,-,-,-
Cc1ccc(S(=O)(=O)NC(C)(C)CN2CCc3ccccc3C2)cc1,-,.,-,-,-,-
COC(=O)/C(=C/Nc1ccccc1)[N+](=O)[O-],-,-,-,-,-,-
O=C(NN=C1CCCC1)c1[nH]c2ccc(Cl)cc2c1-c1ccccc1,-,11µM,-,?,-,?
COc1ccccc1C(=O)C1CCCN(Cc2cccc(OCCO)c2)C1 (configuration not stated),-,.,.,.,-,.
CC(=O)NC1C(=O)Nc2c1cccc2C(F)(F)F (configuration not stated),-,0.28µM,-,-,-,-
CCN(CC)C(=O)C1CCCN(c2ccc([N+](=O)[O-])cc2/C=N/NC(=O)c2cccc(O)c2)C1 (configuration not stated),-,28µM,-,-,-,-
CC1(C)CC(Cc2nc(=S)[nH][nH]2)C(=O)O1 (configuration not stated),-,-,-,-,20µM,-
O=C(N/N=C/c1cccc2cccnc12)c1ccccc1O,-,.,-,?,-,-
O=C(COC(=O)c1cnccn1)c1ccc(Br)cc1,-,-,-,-,-,-
COc1cc(OC)c(NC(=O)CN(C)S(=O)(=O)c2ccc3[nH]c(=O)oc3c2)cc1Cl,.,.,.,.,-,.
COc1ccc(C(=O)OCC(N)=O)cc1[N+](=O)[O-],-,-,-,-,-,-
COc1ccc(Cn2ccnc2CO)cc1[N+](=O)[O-],-,6.3µM,-,-,-,-
COc1ccc(CCNC(=O)CSc2nnc(-c3ccco3)c(-c3ccco3)n2)cc1OC,-,.,.,.,20µM,.
CC(C(=O)Nc1cccc([N+](=O)[O-])c1)[n+]1ccccc1 (configuration not stated),-,?,-,-,20µM,-
CC(=O)c1sc2nc(-c3ccc(C)cc3)c3c(c2c1N)CCCC3,-,?,-,?,35.5µM,-
CCN(CC)C(=O)C1=C(C)NC(=S)NC1c1ccc(C)s1 (configuration not stated),-,8.9µM,-,-,-,-
